From PubChem
Compounds with a hit are over-represented: about 21% of the library has one in this group of screens.
CHX counter: counter-screen hit for Shiga toxin inhibitors, cycloheximide. cell reporter, cycloheximide protein synthesis inhibition counterscreen. max response, %. 12% of 300,000 active. AID 2314; in the data active = max response mostly above about 13%, no sharp cut-off; inactive = mostly below about 14%; note: read at 38.3 µM for the half of the compounds with a filed dose
NS1 function inh: inhibitors of influenza NS1 protein function; 0.4% of 270,000 active; Potency, µM (titrated, usually from 46.1 µM); calls by dose curve; note: actives are rising curves; nearly all actives have a fitted effect of over 50% in size
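S. cerevisiae expressing influenza A NS1, grown in glucose, washed, then diluted 1:100 into pH 6.0 -URA galactose medium with 23 nl compound. Growth recovery read as OD600; NS1-free strain serves as control.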
Pf growth 96h: P. falciparum growth inhibition at 96 hours; Potency, µM (highest dose often 28.7 µM), most hits filed as inhibitors; P. falciparum luciferase reporter growth, 96 h; 6.9% of 320,000 active; AID 504834
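Erythrocytes infected with luciferase-expressing P. falciparum were dispensed at 2% hematocrit and 0.05% parasitemia (final), then incubated with compounds 96 hours at 37 C in 5% CO2. Luminescence after detection reagent addition reported growth.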
Pf growth 48h: P. falciparum growth inhibition at 48 hours (one generation); P. falciparum luciferase growth in erythrocytes, 48 h; Potency, µM (top dose mostly 28.7 µM), actives largely listed as inhibitors; 5.9% of 310,000 active
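First compound was added to culture medium, then infected red cells at 0.1% parasitemia and 2% hematocrit (final). After incubation at 37 C under 5% CO2, luciferase detection reagent was dispensed and light output recorded.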
SARS PLP yeast: inhibitors of SARS-CoV papain-like protease in yeast | S. cerevisiae expressing SARS-CoV PLpro, growth rescue | 0.19% of 330,000 active | Potency, µM (highest dose often 32.9 µM), hits mostly activators; calls by dose curve; note: nearly all actives have a fitted effect of over 55% in size
Shiga inhibitor: Shiga toxin inhibition; 9.2% of 290,000 active; inhibition, % at 38.7 µM; Vero cells, Shiga toxin protein synthesis inhibition reporter; in the data active = inhibition mostly above about 28%, no sharp cut-off; inactive = mostly below about 43%
Each line names hits and unclear results; the compound was inactive in the other large screens. Unless noted, calls come from the whole dose curve; as a rule, active = well fitted inhibition curve with a large enough effect; inconclusive = small, poorly fitted or top-dose-only effect, or another doubt; inactive = no such curve, though single readings can be large or run the other way.

CCCc1cc(C(=O)N2CCCC(Nc3ccc(C)c(C)c3)C2)n(C)n1 (configuration not stated)	none
CCCN(CC(=O)Nc1ccccc1OC)C(=O)Cc1ccc2c(c1)CCC2	Pf growth 96h inconclusive, Pf growth 48h 10µM (no result: CHX counter, NS1 function inh, Shiga inhibitor)
CCc1nc2ccccc2n1CC(O)COCC1CC=CCC1 (configuration not stated)	none
CCOc1ccccc1NC(=O)N1CCCC(c2nc3c(nnn3Cc3ccc(C)cc3)c(=O)[nH]2)C1 (configuration not stated)	Pf growth 48h 4.15µM
Brc1cc2c(cc1COc1ccc(-c3nn[nH]n3)cc1)OCO2	CHX counter 30
COC(=O)c1ccc(NC(=O)c2ccc3nc(C)sc3c2)cc1	CHX counter 77.0 (no result: Shiga inhibitor)
O=C(/C=C/c1ccccc1)Nc1cccnc1	CHX counter 28, Pf growth 96h inconclusive, Shiga inhibitor 33
COc1ccc(C2CC(=O)C3=C(C2)NC(C)=C(C#N)C3c2ccc(N(C)C)cc2)cc1 (configuration not stated)	NS1 function inh inconclusive, Pf growth 48h 6.57µM
C[N+]1(C)CC2=Cc3ccccc3CC2C1 (configuration not stated)	Pf growth 48h inconclusive
C/C(=N\NC(=S)NC1CCCCC1)c1cccs1	CHX counter 28, Pf growth 96h inconclusive, Pf growth 48h inconclusive, Shiga inhibitor 58
CC/C=C/C(=O)N1CC2(CC(c3cccc(NC(=O)COc4ccc(Cl)cc4)c3)=NO2)C[C@H]1C(N)=O (some centres not stated)	Pf growth 96h 4.7µM, Pf growth 48h 10µM
COc1ccc(NC(=O)CCCOc2ccc(Cl)c(C)c2)cc1S(=O)(=O)N1CCOCC1	none (no result: CHX counter, NS1 function inh, Pf growth 96h, Pf growth 48h, Shiga inhibitor)
COc1cc2c(cc1OC)/C(=C/C(=O)c1ccccc1)NCC2	none
Cc1ccc2c(c1)-c1[nH]c(=S)ncc1CS2	none (no result: NS1 function inh)
O=C(COc1ccccc1F)Nc1ccc2c(c1)OCCO2	CHX counter 56.2, Shiga inhibitor 102.9
O=C(Cn1cccc1C(=O)c1ccccc1)NCc1ccc(F)cc1	CHX counter 15.5, Pf growth 96h inconclusive
Cc1ccn(CC(=O)N2CCCC(N3CCN(Cc4ccc5c(c4)OCO5)CC3)C2)n1 (configuration not stated)	Pf growth 96h inconclusive
Cc1nn(-c2nc3ccccc3[nH]2)c(N)c1-c1ccc(Cl)cc1	CHX counter 46.3, Pf growth 96h inconclusive, Shiga inhibitor 82.4
CN(Cc1nc(CC2CC2)no1)CC12CC3CC(CC(C3)C1)C2	Pf growth 96h inconclusive
COC(=O)C1=C(c2c(C)noc2C)C[C@@H]2CC[C@H]1N2C(=O)N1CCC(O)(c2ccc(Cl)cc2)CC1	Pf growth 96h inconclusive, Pf growth 48h 6.6µM (no result: CHX counter, NS1 function inh, Shiga inhibitor)
COc1ccc(C2C(C#N)=C(SC)NC3=C2C(=O)CC(C)(C)C3)cc1 (configuration not stated)	Pf growth 48h inconclusive
Cc1nn(C)cc1CNC(=O)C1(C)CC1(Cl)Cl (configuration not stated)	none
C/C(=N\NC(=S)NC1CCCCC1)c1ccc(Cl)c(Cl)c1	Pf growth 96h 4.1µM, Pf growth 48h 2.3µM
CCOC(=O)Cc1csc(NC(=O)CCc2ccc(S(=O)(=O)N3CCOCC3)cc2)n1	Pf growth 96h inconclusive, Pf growth 48h 2.62µM
COc1ccc(C)cc1NC(=O)CCNS(=O)(=O)c1cccc2nonc12	none
COC(=O)C(=CC(=CN(C)C)C=C(C(=O)OC)C(=O)OC)C(=O)OC	none
COc1ccc(NC(=O)NCc2ccccn2)cc1OC	none
O=C(Nc1nc2ccccc2[nH]1)c1ccccc1OC(F)F	none
COc1cc(N)c(Cl)cc1C(=O)N[C@H]1CCN(CCCOc2ccc(F)cc2)C[C@H]1OC	Pf growth 96h 4.7µM, Pf growth 48h 2.6µM (no result: CHX counter, NS1 function inh, SARS PLP yeast, Shiga inhibitor)
CCOC(=O)C1=C(COC(=O)COc2ccccc2C#N)NC(=O)NC1C (configuration not stated)	none (no result: CHX counter, NS1 function inh, Shiga inhibitor)
CCOC(=O)C1=C(C)C2C3C(=O)N(c4cc(C)ccc4C)C(=O)C3C1(C)C1C(=O)N(c3cc(C)ccc3C)C(=O)C21 (configuration not stated)	Pf growth 96h inconclusive, Pf growth 48h 13.1µM
CCc1ccc(C(O)(CC)C(CN2CCOCC2)c2ccccc2)cc1 (configuration not stated)	Pf growth 48h 11.7µM
COc1cccc(N2CCN(c3ccc4nnc(CCC(=O)Nc5cccc(C(C)=O)c5)n4n3)CC2)c1	none
CCOC(=O)CSc1nnc(CSc2nc3ccccc3s2)n1C	none
COc1ccc(CCC(=O)NCC(c2ccco2)N2CCc3ccccc32)cc1 (configuration not stated)	Pf growth 48h inconclusive (no result: CHX counter, NS1 function inh, Shiga inhibitor)
CN(C)S(=O)(=O)c1ccc(C(=O)OCC2COC(C)(C)O2)cc1 (configuration not stated)	none
CCOC(=O)Cc1csc(NC(=O)COc2ccc(C)cc2)n1	Pf growth 48h inconclusive
O=C(CSc1nnc(C2CC2)n1CC1CCCO1)Nc1ccc(Cl)cc1 (configuration not stated)	Shiga inhibitor 31.4
Cc1csc(N/N=C/c2c(F)cccc2Cl)n1	CHX counter 38.5, Shiga inhibitor 85.8
Cc1ccc(C)c(SCC(=O)NC(=O)NC2CCCC2)c1	Pf growth 96h inconclusive, Pf growth 48h inconclusive (no result: CHX counter, NS1 function inh, Shiga inhibitor)
N#Cc1ccccc1OCC(=O)Nc1ccc2c(c1)OCCO2	none (no result: CHX counter, NS1 function inh, Shiga inhibitor)
COc1cc(NC(=O)COc2ccc(C)c(C)c2)ccc1NC(=O)c1ccco1	Pf growth 48h 7.4µM
CCOC(=O)C1=C(C)NC2=C(C(=O)C(C(=O)OCC)C(c3cccc(OC)c3)C2)C1c1ccccn1 (configuration not stated)	Pf growth 96h 5.9µM, Pf growth 48h 8.3µM
CCCNC(=S)Nc1ccc(CC(=O)OC)cc1	none
CN(CCOc1ccc(-c2ccn(S(=O)(=O)c3c(Cl)cccc3Cl)n2)cc1)c1ccccn1	Pf growth 96h 2.6µM, Pf growth 48h inconclusive, SARS PLP yeast inconclusive
COc1cc(/C=C/C(=O)OCC(=O)c2c(N)n(C)c(=O)n(C)c2=O)ccc1OCC#N	Pf growth 96h inconclusive (no result: NS1 function inh)
Cc1ccc(S(=O)(=O)N2CCN(C(=O)/C=C/c3ccco3)CC2)cc1	Pf growth 96h 1.9µM, Pf growth 48h 6.6µM
COc1ccc(CCNC(=O)C(=O)NCc2cccs2)cc1OC	Pf growth 48h inconclusive
COc1ccc(C(c2c(NC(=O)c3ccco3)sc(C)c2C)N2CCOCC2)cc1OC (configuration not stated)	Pf growth 96h 4.65µM, Pf growth 48h 2.62µM (no result: CHX counter, NS1 function inh, Shiga inhibitor)
COc1cccc(C(=O)N2CCN(C(=O)C3COc4ccccc4O3)CC2)c1 (configuration not stated)	Pf growth 96h inconclusive
Cc1nnc(NC(=O)c2ccncc2)s1	Pf growth 96h inconclusive (no result: Pf growth 48h)
Cc1ccc(NCc2ccc(O)c3ncccc23)cc1	CHX counter 16
OCCN(Cc1ccccc1)Cc1ccccc1O	Pf growth 96h inconclusive, Pf growth 48h 4.15µM (no result: NS1 function inh)
CN(CC(=O)Nc1ccc(Cl)c(C(F)(F)F)c1)C(=O)c1cc(=O)c2ccccc2o1	Pf growth 96h inconclusive, Pf growth 48h inconclusive (no result: CHX counter, NS1 function inh, Shiga inhibitor)
COc1ccc(C(N)=O)c(OCC(=O)Nc2cc(C)on2)c1	none (no result: CHX counter, NS1 function inh, Shiga inhibitor)
CC(=O)Nc1cccc(C(=O)/C=C/c2ccco2)c1	CHX counter 43.2, Pf growth 96h inconclusive, Pf growth 48h inconclusive, Shiga inhibitor 48.9
O=C1OCCC/C1=C\c1ccc2c(c1)OCO2	none
c1ccc(-c2cn3c4c(sc3n2)CCCC4)cc1	CHX counter 11.5
CCN(CC(=O)NC1CCS(=O)(=O)C1)C(=O)c1ccc(OC)c([N+](=O)[O-])c1 (configuration not stated)	none (no result: CHX counter, NS1 function inh, Shiga inhibitor)
O=C(O)C/C=C(/NC(=O)OCc1ccccc1)C(=O)OCc1ccccc1	none (no result: NS1 function inh)
